Screening data deposited in PubChem by several laboratories.
In the library only some 0.5% were active in any assay of this set; here they are far more common.
AddAB inh: growth inhibition of E. coli expressing H. pylori AddAB, primary screen, AddAB inhibitor project, absorbance | inhibition, % at 11.9 µM | 330,000 compounds, 0.29% hits; in the data active means inhibition above about 12%;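 further: 0% = vehicle wells of infected cells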
E coli growth-1: E. coli V3065 growth inhibition, primary screen, counter-screen for AddAB inhibitor project, absorbance, OD600; 18 h; inhibition, % at 11.9 µM; 330,000 compounds, 0.27% hits;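 active means inhibition above the campaign's mean inhibition across all tested compounds plus 3 SD, cut at about 9.9% in these data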;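 further: uninfected addAB+ strain grown without phage in ampicillin broth; 0% = DMSO wells and 100% = ciprofloxacin 0.95 µg/ml wells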
E coli growth-2: E. coli growth inhibition, primary screen, OD600; 330,000 compounds, 0.21% hits; Escherichia coli growth, 23 h; hits give low values; OD600 absorbance (test concentration not listed); AID 1053175, 2014;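 active means OD600 absorbance below the run mean of sample wells minus 3.6 SD, in any replicate, cut at about 0.56 in these data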
Tat export inh: E. coli Tat export inhibitors, primary screen, MC4100, TorA-mCherry reporter, fluorescence, single point; 340,000 compounds, 0.036% hits; inhibition, % at 10 µM;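 active means mean replicate inhibition at least 50% and at least half of replicates individually reaching 50%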;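 further: exported cargo escapes ClpAP degradation while cytoplasmic cargo is degraded and loses fluorescence; 0% = median of neutral control wells and 100% = median of NaSCN control wells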
phage Ecoli inh: growth loss of phage-infected E. coli, primary screen, RecBCD inhibitor project, absorbance, with phage, HTS | inhibition, % at 11.9 µM | 360,000 compounds, 0.26% hits; in the data active means inhibition above about 11%
AddAB confirm: growth loss of phage-infected E. coli expressing H. pylori AddAB, confirmation, AddAB inhibitor project, absorbance, E. coli V3065, T4 phage, triplicate; shares compounds with AddAB inh; OD; T4 phage with gene 2 nonsense mutations; inhibition, % at 11.9 µM; 880 compounds, 64% hits;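 active means mean inhibition above a set limit taken from the earlier primary screen, cut at about 13% in these data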;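 further: higher means less bacterial growth since AddAB block lets phage replicate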
RecBCD counter: growth loss of RecBCD+ E. coli with mutant T4 phage, counter-screen for AddAB inhibitor project, absorbance, V66 E. coli; shares compounds with AddAB inh; OD growth; inhibition, % at 11.9 µM; 880 compounds, 73% hits; AID 488955, 2010;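 active means mean inhibition above the mean of solvent-only control wells plus 3 SD, cut at about 4% in these data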;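 further: optical density read after an 18 h incubation at 37 °C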
Bact viability: bacterial viability inhibition counter-screen, confirmation, counter-screen for AddAB inhibitor project, absorbance | shares compounds with AddAB inh | absorbance (AddAB counterscreen) | inhibition, % at 11.9 µM | 880 compounds, 35% hits; in the data active means inhibition above about 25%
RecBCD conf: growth loss of phage-infected RecBCD+ E. coli, confirmation, RecBCD inhibitor project, absorbance, E. coli V66, T4 gene 2 phage; 890 compounds, 45% hits; AID 651982, 2013; E. coli V66 + T4 2- phage, growth OD; inhibition, % at 11.9 µM; shares compounds with phage Ecoli inh;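 active means mean inhibition over triplicates exceeding the hit threshold derived in the original primary screen, cut at about 11% in these data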
Ecoli viability: E. coli viability inhibition, counter-screen for RecBCD inhibitor project, absorbance, high throughput | shares compounds with phage Ecoli inh | inhibition, % at 11.9 µM | absorbance (OD) growth | 890 compounds, 29% hits; in the data active means inhibition above about 20%;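 further: E. coli strain V66 grown with compound alone and no phage infection; 0% = bacteria with DMSO vehicle only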
AddAB counter: growth loss of phage-infected AddAB-carrying E. coli, confirmation, counter-screen for RecBCD inhibitor project, absorbance, E. coli V3065, T4 phage | shares compounds with phage Ecoli inh | E. coli expressing H. pylori AddAB + T4 phage, OD growth; gene 2 mutant T4, recBCD-deleted host | inhibition, % at 11.9 µM | 890 compounds, 45% hits;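 active means mean inhibition above the solvent-only control wells' mean plus 3 SD, cut at about 22% in these data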;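 further: higher means less bacterial growth from phage killing when AddAB is blocked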
* marks the source's active call; other numbers are inactive results; . = no result shown.

SMILES	AddAB inh	E coli growth-1	E coli growth-2	Tat export inh	phage Ecoli inh	AddAB confirm	RecBCD counter	Bact viability	RecBCD conf	Ecoli viability	AddAB counter
CC(=O)c1c(C)n([O-])c2cc(C)ccc2[n+]1=O	23.2*	24.8*	0.541*	-3.1	11.3*	63.3*	10.0*	55.9*	7.8	9.4	51.8*
CCCCCCCCN1C(CC(=O)OCC)c2cc(F)ccc2S1(=O)=O (stereo unspecified)	.	.	0.701	.	.	.	.	.	.	.	.
Cc1ccc(S(=O)(=O)Nc2cc(C)on2)cc1	2.4	-1.1	0.692	-0.8	1.4	.	.	.	.	.	.
Cc1cccc(NCC(=O)NN=Cc2ccccn2)c1	.	.	0.693	.	.	.	.	.	.	.	.
CCn1cc(C(=O)O)c(=O)c2cc(F)c(N3CCN(C(=S)Nc4ccc(OC)cc4)CC3)cc21	99.7*	100.7*	0.076*	72.1*	101.1*	98.9*	99.2*	99.2*	103.9*	104.2*	104.0*
CC[C@@]12C(=O)N(c3cccc(Cl)c3)C(=O)N1C(c1ccc(Br)cc1)C1C(=O)N(C(C)(C)C)C(=O)C12 (stereo partly specified)	.	.	0.689	.	.	.	.	.	.	.	.
CCCCCCn1ccc(=N)cc1	3.7	-0.5	0.771	3.5	1.4	.	.	.	.	.	.
S=c1[nH]nc(C2CCCCC2)n1N=Cc1cccc(Br)c1	.	.	0.719	.	.	.	.	.	.	.	.
N#Cc1nccnc1S(=O)(=O)c1cccs1	18.9*	12.7*	0.491*	.	18.3*	64.4*	16.6*	16.1	17.2*	16.4	32.7*
FC(F)(F)c1cccc(CNC(=S)Nc2ccccc2)c1	3.3	2.5	0.602	8.8	5.3	.	.	.	.	.	.
COc1ccc(Cl)cc1CN1CCOCC1	3.0	-0.2	0.662	6.1	-2.5	.	.	.	.	.	.
Nc1ccc(CCC(=O)N2CCCC2)cc1	.	.	0.711	1.9	1.6	.	.	.	.	.	.
CN1CCN(C(c2ccc(Cl)cc2)c2cc(Cl)c3cccnc3c2O)CC1 (stereo unspecified)	13.2*	19.4*	.	-8.2	15.5*	4.2	9.9*	3.1	2.4	1.3	2.7
CC(C)N1CCc2c(sc(NC(=O)c3ccc([N+](=O)[O-])o3)c2C(N)=O)C1	99.8*	99.7*	.	30.7	34.2*	102.2*	47.9*	103.0*	37.7*	62.0*	102.9*
CNC(=S)N1CCN(c2c(F)cc3c(=O)c(C(=O)O)cn(C4CC4)c3c2OC)CC1C (stereo unspecified)	100.7*	99.1*	0.045*	73.5*	99.7*	100.2*	101.2*	99.4*	101.4*	102.9*	102.5*
O=C1c2ccccc2NC(c2cccc(F)c2)N1Cc1ccccc1 (stereo unspecified)	1.0	-0.8	0.619	-4.2	0.9	.	.	.	.	.	.
CC(=O)N(N=C1Sc2ccccc2C1=O)c1cccc(C)c1	.	.	0.719	.	.	.	.	.	.	.	.
O=C(NN=Cc1ccc(-c2cccc([N+](=O)[O-])c2)o1)[C@H]1C[C@@H]1c1ccccc1	.	.	0.706	.	.	.	.	.	.	.	.
O=C(N/N=C/c1ccc([N+](=O)[O-])o1)c1ccc(O)cc1	98.1*	97.2*	.	-29.2	23.1*	96.0*	23.8*	78.2*	17.0*	21.2*	98.2*
CCCCN1C(=S)NCC1Cc1cccc2ccccc12 (stereo unspecified)	.	.	0.66	.	.	.	.	.	.	.	.
CCn1cc(C(=O)O)c(=O)c2cc(F)c(N3CCN(C(=S)NC(=O)c4ccc(OC)cc4)CC3)cc21	98.9*	99.2*	0.076*	81.4*	101.0*	100.1*	100.2*	101.7*	104.5*	105.5*	104.7*
O=[N+]([O-])c1ccc(C=NNC(=S)Nc2ccccc2)o1	.	.	0.696	.	.	.	.	.	.	.	.
CC(=O)n1cc(C2C=C(C(=O)N3CCN(Cc4ccccc4)CC3)OC(OCc3ccc(CO)cc3)C2)c2ccccc21 (stereo unspecified)	.	.	0.695	.	.	.	.	.	.	.	.
O=c1[nH]c(=O)n([C@H]2C[C@H](O)[C@@H](CO)O2)cc1F	100.0*	84.3*	.	44.5	86.9*	80.9*	68.7*	77.5*	78.7*	79.1*	91.3*
CN[C@@H]1[C@H](O)[C@H](NC)[C@H]2O[C@@]3(O)C(=O)C[C@@H](C)O[C@H]3O[C@@H]2[C@H]1O	35.2*	34.2*	0.507*	119.1*	52.1*	78.5*	47.3*	57.4*	58.2*	34.9*	75.2*
SMILES	AddAB inh	E coli growth-1	E coli growth-2	Tat export inh	phage Ecoli inh	AddAB confirm	RecBCD counter	Bact viability	RecBCD conf	Ecoli viability	AddAB counter
COc1cccc(/C=N/NC(=O)C(=O)Nc2ccccc2OC(F)(F)C(F)F)c1O	18.9*	14.7*	.	-3.0	16.6*	10.3	12.5*	9.7	3.8	4.1	7.5
Cc1cc2c(c(CO)c1CCO)C(=O)C(C)C2O (stereo unspecified)	.	.	0.71	.	.	.	.	.	.	.	.
CCCCCOc1ccc(CSC(=N)N)cc1[N+](=O)[O-]	13.3*	13.4*	0.528*	-21.2	13.3*	14.8*	9.7*	11.9	1.7	4.2	13.8
Nc1nc(N)c2c(ccc3nccc32)[nH]1	93.3*	95.4*	.	11.4	95.9*	97.5*	90.7*	101.9*	100.8*	103.0*	101.7*
CC(O)C1CNC(=O)C(=O)N1CCc1cc(C(F)(F)F)cc(C(F)(F)F)c1 (stereo unspecified)	.	.	0.67	.	.	.	.	.	.	.	.
c1ccc2c3c([nH]c2c1)-c1[nH]ncc1CC3	3.6	0.1	0.604	-8.6	0.3	.	.	.	.	.	.
CCOC(=O)CC1c2ccc(C(F)(F)F)cc2S(=O)(=O)N1Cc1ccccc1 (stereo unspecified)	.	.	0.671	.	.	.	.	.	.	.	.
O=C(C=Cc1ccc(O)c(O)c1)OC1C[C@](O)(C(=O)O)CC(O)C1O (stereo partly specified)	.	.	0.673	.	.	.	.	.	.	.	.
O=C(NN=Cc1c(O)ccc2ccccc12)c1ccc2c(c1)OCO2	17.8*	21.3*	0.59	-10.9	11.4*	-0.3	10.1*	-4.5	4.0	8.3	5.1
CCn1cc(C(=O)O)c(=O)c2cc(F)c(N3CCN(C(=S)NC(=O)c4ccc(Br)cc4)CC3)cc21	99.0*	97.9*	.	43.6	98.9*	98.8*	99.3*	100.2*	101.9*	102.2*	103.2*
